Results published in publication PMC12431657, “Discovery and mechanistic insights of dibenzoylmethane as a broad spectrum inhibitor of coronavirus” (PLOS Pathogens, 2025).
Like-named read-outs stand apart in the source and are kept apart here. About 60 (2%) of roughly 3,300 compounds showed an effect of 50% or more. The list comes from a sample in which strong results are over-represented; it also holds similar structures and randomly drawn compounds.

Tested on: HCoV-OC43
Design: species or system RD; HTS, protection from HCoV-OC43 induced cell death, luminescent cell viability (CellCounting-Lite 2.0), inhibition rate
Details: 10 µM, inhibitor

Row | SMILES | OC43 Inhibition rate (24 h post infection, 1 h compound pre-incubation) [%] | OC43 Inhibition rate (24 h)
1 | O=C1C([C@@H]2O[C@H](CO)[C@@H](O)[C@H](O)[C@H]2O)=C(O)/C(=C(O)/C=C/c2ccc(O)cc2)C(=O)C1(O)[C@@H]1O[C@H](CO)[C@@H](O)[C@H](O)[C@H]1O (stereo partly drawn) [Hydroxysafflor yellow A] | – | 0.2%
2 | C[C@H]1CCCC(=O)CCC/C=C/c2cc(O)cc(O)c2C(=O)O1 [Zearalenone] | – | 56.4%
3 | Oc1c(Br)cccc1Br [2,6-Dibromophenol] | – | 1.1%
4 | O=C1C=CC[C@@H]2[C@H]3CCC[N+]4([O-])CCC[C@@H](CN12)[C@@H]34 (stereo partly drawn) [Oxysophocarpine] | – | -0.3%
5 | Cc1ccc(C=O)cc1 [p-Tolualdehyde] | – | -0.1%
6 | C[C@@H]1CC[C@@]2(NC1)O[C@H]1C[C@H]3[C@@H]4CC=C5C[C@@H](O[C@@H]6O[C@H](CO)[C@@H](O[C@@H]7O[C@@H](C)[C@H](O)[C@@H](O)[C@H]7O)[C@H](O)[C@H]6O)CC[C@]5(C)[C@H]4CC[C@]3(C)[C@H]1[C@@H]2C [Khasianine] | – | 67.5%
7 | CC(C)=CCC[C@H](C(=O)O)[C@H]1CC[C@]2(C)C3=C(CC[C@@]12C)[C@@]1(C)CCC(=O)C(C)(C)[C@H]1CC3 [β-Elemonic acid] | – | -1.4%
8 | Cc1c([C@H](C)[C@@H]2NC[C@@H](C)C[C@H]2O)ccc2c1C[C@H]1[C@H]2CC=C2C[C@@H](O[C@@H]3O[C@H](CO)[C@@H](O)[C@H](O)[C@H]3O)CC[C@@]21C [Veratrosine] | – | 5.4%
9 | CC1(C)OC1COc1c2occc2cc2ccc(=O)oc12 (stereo not drawn) [Oxyimperatorin] | – | 2.8%
10 | COc1cc2ccc(=O)oc2c2ccoc12 [Sphondin] | – | 0.1%
11 | COc1cc([C@@H]2c3cc4c(cc3C(=O)[C@H]3COC(=O)[C@H]23)OCO4)cc(OC)c1OC [Podophyllotoxone] | – | 4.4%
12 | C[C@@H]1CC[C@@]2(OC1)O[C@H]1C[C@H]3[C@@H]4CC=C5C[C@@H](O[C@@H]6O[C@H](CO)[C@@H](O[C@@H]7O[C@@H](C)[C@H](O[C@@H]8O[C@@H](C)[C@H](O)[C@@H](O)[C@H]8O)[C@@H](O)[C@H]7O)[C@H](O)[C@H]6O[C@@H]6O[C@@H](C)[C@H](O)[C@@H](O)[C@H]6O)CC[C@]5(C)[C@H]4CC[C@]3(C)[C@H]1[C@@H]2C [Formosanin C] | – | 5.5
13 | C[C@H]1CCC[C@@H](O)CCCCCc2cc(O)cc(O)c2C(=O)O1 [Beta-Zearalanol] | – | 0
14 | CCC(=O)O[C@H]1[C@H](O[C@@H]2[C@@H](C)[C@H](O[C@H]3C[C@@](C)(OC)[C@@H](O)[C@H](C)O3)[C@@H](C)C(=O)O[C@H](CC)[C@@](C)(O)[C@H](O)[C@@H](C)C(=O)[C@H](C)C[C@@]2(C)O)O[C@H](C)C[C@@H]1N(C)C [Erythromycin estolate, erythromycin estolate] | 99.7 | –
15 | C=C(C)[C@@H]1[C@H]2OC(=O)[C@@H]1[C@]1(O)C[C@H]3O[C@]34C(=O)O[C@H]2[C@]14C [Picrotoxinin] | – | 0.5%
